From PubChem BioAssay AID1159580 (chemical genetic matrix, 2015)
Hit rate of the full screen: of about 5,500 compounds, about 2,000 (36%) were called active. Not shown: some 18% with an inconclusive outcome. Cut-off read from the data, not from the text of the source: active = normalized growth mostly below about 0.91 (no sharp cut-off); inconclusive = no clear call, values can overlap the other calls; inactive = mostly above about 0.92. This is one part of the list.

Test: chemical genetic growth profiling, strain panel (AID 1159580);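 note: tested at 20 µM; growth read once vehicle control cultures reached saturation at 30 °C; 1 = growth at the plate median or of vehicle wells; lower values mean less growth of the strain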
Conditions: S. cerevisiae deletion strains, growth OD
[1] = locus YDL101C, strain DUN1, active compounds read low
[2] = locus YHR030C, strain SLT2, active compounds read low

Measured: normalized growth

Cc1c(-n2cccc2)cc2c(c1[N+](=O)[O-])C(C)(C)CC2(C)C
inactive: locus YAL013W, strain DEP1, active compounds read low 1.01 | locus YBR229C, strain ROT2, active compounds read low 1.01 | locus YCL061C, strain MRC1, active compounds read low 1.01 | [1] 1.02 | locus YDR150W, strain NUM1, active compounds read low 1.02 | locus YEL061C, strain CIN8, active compounds read low 1 | locus YGR078C, strain PAC10, active compounds read low 1.02 | [2] 1.05 | locus YHR087W, strain rtc3, active compounds read low 1.01 | locus YJL187C, strain SWE1, active compounds read low 1.02 | locus YJR043C, strain POL32, active compounds read low 1.01 | locus YJR075W, strain HOC1, active compounds read low 1.05 | locus YLR039C, strain RIC1, active compounds read low 1.06 | locus YLR058C, strain SHM2 (second series), active compounds read low 0.994 | locus YLR085C, strain ARP6, active compounds read low 1.01 | locus YLR262C, strain YPT6, active compounds read low 1.07 | locus YML094W, strain GIM5, active compounds read low 1.02 | locus YMR219W, strain ESC1, active compounds read low 1.02 | locus YMR263W, strain SAP30, active compounds read low 1 | locus YNL153C, strain GIM3, active compounds read low 0.998 | locus YNL298W, strain CLA4 (second series), active compounds read low 1.04 | locus YNL322C, strain KRE1, active compounds read low 1.02 | locus YNR030W, strain Alg12, active compounds read low 1.01 | locus YOL006C, strain TOP1, active compounds read low 1.03 | locus YPL055C, strain LGE1, active compounds read low 1 | locus YPL241C, strain CIN2, active compounds read low 1 | locus YPR135W, strain CTF4, active compounds read low 1.04

N#CC(C#N)=NNc1ccc(-n2ccc(C(F)(F)F)n2)cc1
active: locus YAR019C, strain CDC15, active compounds read low 0.871 | locus YBL105C, strain PKC1, active compounds read low 0.899 | locus YBR135W, strain CKS1, active compounds read low 0.893 | [1] 0.88 | locus YDL132W, strain cdc53, active compounds read low 0.76 | locus YDL214C, strain PRR2, active compounds read low 0.348 | locus YDR052C, strain DBF4, active compounds read low 0.876 | locus YDR054C, strain cdc34, active compounds read low 0.607 | locus YDR477W, strain SNF1, active compounds read low 0.368 | locus YER123W, strain YCK3, active compounds read low 0.208 | locus YER133W, strain GLC7, active compounds read low 0.422 | locus YFL009W, strain cdc4, active compounds read low 0.876 | locus YFL029C, strain CAK1, active compounds read low 0.853 | locus YFR019W, strain FAB1, active compounds read low 0.199 | locus YGR040W, strain KSS1, active compounds read low 0.48 | locus YGR052W, strain FMP48, active compounds read low 0.31 | locus YGR092W, strain DBF2, active compounds read low 0.176 | [2] 0.131 | locus YHR079C, strain IRE1, active compounds read low 0.175 | locus YHR082C, strain KSP1, active compounds read low 0.271 | locus YJL095W, strain BCK1, active compounds read low 0.204 | locus YJL157C, strain FAR1, active compounds read low 0.329 | locus YJR016C, strain ILV3, active compounds read low 0.895 | locus YJR066W, strain TOR1 (second series), active compounds read low 0.225 | locus YJR066W, strain TOR1, active compounds read low 0.201 | locus YKL048C, strain ELM1, active compounds read low 0.321 | locus YKL067W, strain YNK1, active compounds read low 0.403 | locus YKL101W, strain HSL1, active compounds read low 0.349 | locus YKL193C, strain SDS22, active compounds read low 0.875 | locus YKL203C, strain TOR2, active compounds read low 0.283 | locus YLR113W, strain HOG1, active compounds read low 0.207 | locus YLR133W, strain CKI1, active compounds read low 0.383 | locus YLR403W, strain SFP1, active compounds read low 0.448 | locus YML070W, strain DAK1, active compounds read low 0.229 | locus YMR001C, strain CDC5, active compounds read low 0.883 | locus YMR205C, strain PFK2 (second series), active compounds read low 0.433 | locus YMR277W, strain FCP1, active compounds read low 0.865 | locus YNL020C, strain ARK1, active compounds read low 0.349 | locus YNL161W, strain CBK1, active compounds read low 0.884 | locus YNL183C, strain NPR1, active compounds read low 0.292 | locus YNL207W, strain RIO2, active compounds read low 0.875 | locus YNL222W, strain SSU72, active compounds read low 0.861 | locus YNL307C, strain MCK1 (second series), active compounds read low 0.379 | locus YOL078W, strain AVO1, active compounds read low 0.739 | locus YOL136C, strain PFK27, active compounds read low 0.202 | locus YOR061W, strain CKA2, active compounds read low 0.568 | locus YOR119C, strain RIO1, active compounds read low 0.419 | locus YOR231W, strain MKK1, active compounds read low 0.156 | locus YPL031C, strain PHO85, active compounds read low 0.273 | locus YPL153C, strain RAD53, active compounds read low 0.157 | locus YPL204W, strain HRR25, active compounds read low 0.183 | locus YPL209C, strain IPL1, active compounds read low 0.897 | locus YPL256C, strain CLN2, active compounds read low 0.178 | locus YPR025C, strain CCL1, active compounds read low 0.89 | strain NNK1, active compounds read low 0.866 | strain TSCII, active compounds read low 0.861
inactive: locus YBR136W, strain MEC1, active compounds read low 0.905 | locus YBR160W, strain CDC28, active compounds read low 0.902 | locus YDL017W, strain CDC7, active compounds read low 0.926 | locus YDL028C, strain MPS1, active compounds read low 0.923 | locus YDL108W, strain KIN28, active compounds read low 0.907 | locus YDR226W, strain ADK1, active compounds read low 0.917 | locus YFR003C, strain YPI1, active compounds read low 0.927 | locus YFR028C, strain CDC14, active compounds read low 0.899 | locus YHR205W, strain SCH9, active compounds read low 0.595 | locus YIL147C, strain SLN1, active compounds read low 0.928 | locus YJL128C, strain PBS2, active compounds read low 0.915 | locus YNL006W, strain LST8, active compounds read low 0.914 | locus YOR329C, strain SCD5, active compounds read low 0.924 | locus YPR106W, strain ISR1, active compounds read low 0.902 | locus YPR111W, strain DBF20, active compounds read low 0.878
